Activity calls are given as the source filed them. Calls come from the whole dose curve; as a rule, active = well fitted curve in the direction sought with a large enough effect; inactive = no such curve, though single readings can be large or run the other way.

For 30 compounds, outcome results are on record in PubChem BioAssay (NCATS).

The target in the test is Alpha-galactosidase (Coffea arabica) (UniProt Q42656). In words: Counterscreen for Glucocerebrosidase Inhibitors: qHTS Assay for Coffee Bean alpha-Galactosidase at pH 5.9 (AID 998). The note with it: coffee bean alpha-galactosidase enzyme assay; series mostly up to 76.9 µM. In a few lines: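 In 50 mM citric acid pH 5.9 with 0.005% Tween-20, coffee bean enzyme hydrolyses 80 uM 4-MU alpha-D-galactopyranoside over 20 min at RT. Activity is normalized to controls; AC50 comes from Hill-modelled concentration-response data.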
Chain of Alpha-galactosidase (Coffea arabica) (Q42656 whole entry, looked up): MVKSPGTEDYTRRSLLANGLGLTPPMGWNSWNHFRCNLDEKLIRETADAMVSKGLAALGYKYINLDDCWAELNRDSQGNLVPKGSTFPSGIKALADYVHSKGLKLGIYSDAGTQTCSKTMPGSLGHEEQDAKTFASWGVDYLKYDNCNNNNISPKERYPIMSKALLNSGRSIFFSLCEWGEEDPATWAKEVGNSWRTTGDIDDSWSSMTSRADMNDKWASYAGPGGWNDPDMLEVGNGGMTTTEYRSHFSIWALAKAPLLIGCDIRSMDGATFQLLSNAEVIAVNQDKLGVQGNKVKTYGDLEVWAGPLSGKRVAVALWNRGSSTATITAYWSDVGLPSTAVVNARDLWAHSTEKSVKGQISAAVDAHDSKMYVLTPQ
On the technique in general: A counterscreen serves to expose hits that act by an unwanted route or on another target.
As for `Nc1ccn([C@H]2CC[C@@H](CO)O2)c(=O)n1`, the compound was classed as inactive.

With `C[N+](C)(C)CCOC(=O)CCC(=O)OCC[N+](C)(C)C`, the compound was called inactive.

Turning to `c1cnc(N2CCN(Cc3ccc4c(c3)OCO4)CC2)nc1`, the compound was classed as inactive.

As to `CC1=C(CC(=O)O)c2cc(F)ccc2/C1=C\c1ccc(S(C)(=O)=O)cc1`, the outcome was inactive.

Turning to `CCNC(=O)N1CCN(CCCC(c2ccc(F)cc2)c2ccc(F)cc2)CC1`, the result was inactive.

As to `CSc1ccc(C(=O)c2[nH]c(=O)[nH]c2C)cc1`, the outcome was inactive.

For `CN(C)CCN(Cc1cccs1)c1ccccn1`, the compound was called inactive.

On to `CCc1cccc2c3c([nH]c12)C(CC)(CC(=O)O)OCC3` (stereo not given), for which the call was inactive.

Take `OC(CN1CCC(Cc2ccc(F)cc2)CC1)c1ccc(Cl)cc1` (stereo not given): the compound was classed as inactive.

In the case of `Cc1ccc(N(CC2=NCCN2)c2cccc(O)c2)cc1`, the compound was classed as inactive.

For `Oc1ccc(O)cc1`, the compound was called inactive.

With `O=c1[nH]c2ccccc2n1CCCN1CCN(C(c2ccccc2)c2ccccc2)CC1`, the result was inactive.

In the case of `OCCN1CCN(CCCN2c3ccccc3C=Cc3ccccc32)CC1`, the result was inactive.

Regarding `O=C(O)CN(CCOCCOCCN(CC(=O)O)CC(=O)O)CC(=O)O`, the call was inactive.

With `O=C(c1ccc(F)cc1)C1CCN(CCn2c(=O)[nH]c3ccccc3c2=O)CC1`, the result was inactive.

Turning to `CCCn1cnc2c1c(=O)n(CCCCC(C)=O)c(=O)n2C`, the result was inactive.

Regarding `CN(C(=O)CCCOc1ccc2[nH]c(=O)ccc2c1)C1CCCCC1`, the call was inactive.

In the case of `CN1CCC(=C2c3ccccc3CC(=O)c3sccc32)CC1`, the compound was classed as inactive.

On to `N[C@@H](Cc1c[nH]c2ccc(O)cc12)C(=O)O`, for which the outcome was inactive.

Regarding `O=C(O)CCc1nc(-c2ccccc2)c(-c2ccccc2)o1`, the compound was classed as inactive.

As for `CCCCC1C(=O)N(c2ccccc2)N(c2ccccc2)C1=O`, the call was inactive.

For the compound `COc1ccccc1N1CCN(CCCNc2cc(=O)n(C)c(=O)n2C)CC1`, the outcome was inactive.

Take `CCCCNc1cc(C(=O)O)cc(S(N)(=O)=O)c1Oc1ccccc1`: the outcome was inactive.

As to `Clc1ccc(Cn2c(CN3CCCC3)nc3ccccc32)cc1`, the result was inactive.

Consider `O=C(CCCN1CCC(O)(c2cccc(C(F)(F)F)c2)CC1)c1ccc(F)cc1`, for which the outcome was inactive.

With `C=Cc1c(C)c2cc3[nH]c(cc4nc(cc5nc(cc1[nH]2)C(C)=C5CCC(=O)O)C(CCC(=O)O)=C4C)c(C)c3C=C`, the call was inactive.

`O=C1N(c2ccccc2)c2ccccc2C1(Cc1ccncc1)Cc1ccncc1`: the compound was called inactive.

Turning to `CCOC(=O)Nc1ccc(NCc2ccc(F)cc2)nc1N`, the result was inactive.

Turning to `c1cc(CN2CCCCC2)cc(OCCCNc2nc3ccccc3s2)c1`, the result was inactive.

Take `C(=C\c1ccccc1)/CN1CCN(C(c2ccccc2)c2ccccc2)CC1`: the result was inactive.
